# Data reported in PubChem BioAssay.
# Activity calls are given as the source filed them.
# Experiments:
# [1] = small molecules captured by biotinylated probe aFSTL3 – biochemical, small-molecule microarray, fluorescence 635/667, stem cell growth factor project, primary screen (AID 1064); conditions: higher = more signal;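 also: measures binding of the biotinylated anti-FSTL3 antibody to printed compounds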
# [2] = binders from COS7 lysate, DM2A8 probe, primary screen, torsin A project, cell lysate, small-molecule microarray, fluorescence 635/667 (AID 1065); conditions: higher = more signal, COS7 lysate expressing mutant human TOR1A
# [3] = small molecules captured by biotinylated probe aFGF2 – biochemical, small-molecule microarray, fluorescence 635/667, stem cell growth factor project, primary screen (AID 1067); conditions: higher = more signal;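 also: measures binding of biotinylated aFGF2 protein to printed compounds on slides; z-score merges feature fluorescence and signal-to-noise across triplicate slides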
# [4] = small molecules captured by biotinylated probe aFGF10 – biochemical, small-molecule microarray, fluorescence 635/667, stem cell growth factor project, primary screen (AID 1071); conditions: higher = more signal;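 also: score merges 667 nm spot intensity and signal to noise from triplicate slides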
# [5] = target: Neurogenic locus notch homolog protein 2 (Homo sapiens) (UniProt Q04721); test: small molecules binding Notch2 protein – biochemical, small-molecule microarray, 635 nm fluorescence, stem cell growth factors, primary screen (AID 1073); conditions: higher = more signal
# [6] = target: Pro-neuregulin-1, membrane-bound isoform (Homo sapiens) (UniProt Q02297); test: small molecules binding neuregulin-1 protein – biochemical, small-molecule microarray, fluorescence 635/667, psychiatric disease protein project, primary screen (AID 1075); conditions: NRG1 binding, 635 nm fluorescence, higher = more signal;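 also: score combines 667 nm spot fluorescence with signal to noise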
# [7] = tested on: Neuregulin-1 EGF-like domain; test: small molecules binding NRG1 EGF domain – biochemical, small-molecule microarray, 635 nm fluorescence, primary screen (AID 1081); conditions: higher = more signal;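 also: binding of the protein to compounds printed on small-molecule microarray slides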
# [8] = FRG1 expression reporter modulators in myotubes – cell-based, C2C12 myotubes, firefly/Renilla luciferase, luminescence, FRG1 inhibition for FSHD, primary screen (AID 1084); conditions: FRG1 promoter luciferase, higher = more signal, called active from +8 up or from −8 down
# [9] = small molecules captured by biotinylated probe aFST – biochemical, small-molecule microarray, fluorescence 635/667, stem cell growth factor project, primary screen (AID 1086); conditions: higher = more signal;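 also: score merges 667 nm fluorescence with signal-to-noise of each printed compound spot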
# [10] = binders of probe aHhip on microarray, primary screen, stem cell growth factor project, biochemical, small-molecule microarray, fluorescence 635/667 (AID 1087); conditions: higher = more signal;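 also: score merges spot fluorescence at 667nm with spot signal to noise ratio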
# [11] = tested on: PRMT1 (protein arginine N-methyltransferase 1); test: small molecules binding arginine methyltransferase PRMT1 – biochemical, small-molecule microarray, 635 nm fluorescence, primary screen (AID 1088); conditions: higher = more signal;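 also: binding of Prmt1 protein to compounds spotted on small-molecule microarray slides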
# [12] = growth effects on S. cerevisiae YJM789 – YJM789 clinical isolate, OD600, 24 h, basal, primary screen (AID 1089); conditions: higher = more signal, called active from +8 up or from −8 down;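 also: growth of clinical yeast isolate S. cerevisiae YJM 789 seeded 1000 cells per well; test concentration not given here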
# [13] = S. pombe growth modifiers, basal conditions – strain 972, OD600, 24 h, no modulator, primary screen (AID 1090);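 also: basal condition with compound alone and no growth modifier present; test concentration not given here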; conditions: S. pombe 972 growth, higher = more signal, called active from +8 up or from −8 down
# [14] = budding yeast growth modifiers under rapamycin – strain BY4716, OD600, 96 h, primary screen (AID 1091); also: test concentration not given here; conditions: S. cerevisiae BY4716 + rapamycin, higher = more signal, called active from +8 up or from −8 down
# [15] = target: Torsin-1A-interacting protein 2 (Homo sapiens) (UniProt Q8NFQ8); test: small molecules binding lysate-expressed LULL1 – cell lysate, human LULL1 lysate, 635/667 nm fluorescence, primary screen (AID 1092); conditions: small-molecule microarray, hLULL1 lysate binding, 635 nm fluorescence; higher = more signal;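 also: probe is lysate of COS7 cells overexpressing human LULL1; score merges per-feature 667 nm fluorescence with signal-to-noise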
# [16] = optical density change of DRC41 E. coli – strain DRC41, OD650, 24 h, E. coli filamentation project, primary screen (AID 1093);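 also: MC1000 strain lacking acrAB efflux and sulA so SOS filamentation is blocked; test concentration not given here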; conditions: E. coli DRC41 growth, higher = more signal, called active from +8 up or from −8 down
# [17] = probe aLefty2 binding to arrayed compounds – biochemical, biotinylated probe, 635/667 nm fluorescence, primary screen (AID 1094); conditions: small-molecule microarray, higher = more signal;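 also: score merges spot fluorescence near 667 nm with spot signal-to-noise ratio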
# [18] = tested on: Noggin (protein binding on small-molecule microarray); test: small molecules binding Noggin protein – biochemical, 635/667 nm fluorescence, primary screen (AID 1095); conditions: 635 nm fluorescence, higher = more signal;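 also: score merges 667 nm feature fluorescence with signal to noise over triplicate slides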
# [19] = target: Neurogenic locus notch homolog protein 3 (Homo sapiens) (UniProt Q9UM47); test: small molecules binding NOTCH3 protein – biochemical, 635/667 nm fluorescence, primary screen (AID 1096); conditions: small-molecule microarray, 635 nm fluorescence, higher = more signal
# [20] = probe aEGFR binding to arrayed compounds – biochemical, biotinylated probe, 635/667 nm fluorescence, primary screen (AID 1097); conditions: small-molecule microarray, higher = more signal;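 also: probe is a biotinylated anti-EGFR antibody binding compounds printed on slides; score combines fluorescence near 667 nm and signal to noise of each spot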
# Chain of Neurogenic locus notch homolog protein 2 (Homo sapiens) (Q04721 whole entry, looked up, canonical isoform): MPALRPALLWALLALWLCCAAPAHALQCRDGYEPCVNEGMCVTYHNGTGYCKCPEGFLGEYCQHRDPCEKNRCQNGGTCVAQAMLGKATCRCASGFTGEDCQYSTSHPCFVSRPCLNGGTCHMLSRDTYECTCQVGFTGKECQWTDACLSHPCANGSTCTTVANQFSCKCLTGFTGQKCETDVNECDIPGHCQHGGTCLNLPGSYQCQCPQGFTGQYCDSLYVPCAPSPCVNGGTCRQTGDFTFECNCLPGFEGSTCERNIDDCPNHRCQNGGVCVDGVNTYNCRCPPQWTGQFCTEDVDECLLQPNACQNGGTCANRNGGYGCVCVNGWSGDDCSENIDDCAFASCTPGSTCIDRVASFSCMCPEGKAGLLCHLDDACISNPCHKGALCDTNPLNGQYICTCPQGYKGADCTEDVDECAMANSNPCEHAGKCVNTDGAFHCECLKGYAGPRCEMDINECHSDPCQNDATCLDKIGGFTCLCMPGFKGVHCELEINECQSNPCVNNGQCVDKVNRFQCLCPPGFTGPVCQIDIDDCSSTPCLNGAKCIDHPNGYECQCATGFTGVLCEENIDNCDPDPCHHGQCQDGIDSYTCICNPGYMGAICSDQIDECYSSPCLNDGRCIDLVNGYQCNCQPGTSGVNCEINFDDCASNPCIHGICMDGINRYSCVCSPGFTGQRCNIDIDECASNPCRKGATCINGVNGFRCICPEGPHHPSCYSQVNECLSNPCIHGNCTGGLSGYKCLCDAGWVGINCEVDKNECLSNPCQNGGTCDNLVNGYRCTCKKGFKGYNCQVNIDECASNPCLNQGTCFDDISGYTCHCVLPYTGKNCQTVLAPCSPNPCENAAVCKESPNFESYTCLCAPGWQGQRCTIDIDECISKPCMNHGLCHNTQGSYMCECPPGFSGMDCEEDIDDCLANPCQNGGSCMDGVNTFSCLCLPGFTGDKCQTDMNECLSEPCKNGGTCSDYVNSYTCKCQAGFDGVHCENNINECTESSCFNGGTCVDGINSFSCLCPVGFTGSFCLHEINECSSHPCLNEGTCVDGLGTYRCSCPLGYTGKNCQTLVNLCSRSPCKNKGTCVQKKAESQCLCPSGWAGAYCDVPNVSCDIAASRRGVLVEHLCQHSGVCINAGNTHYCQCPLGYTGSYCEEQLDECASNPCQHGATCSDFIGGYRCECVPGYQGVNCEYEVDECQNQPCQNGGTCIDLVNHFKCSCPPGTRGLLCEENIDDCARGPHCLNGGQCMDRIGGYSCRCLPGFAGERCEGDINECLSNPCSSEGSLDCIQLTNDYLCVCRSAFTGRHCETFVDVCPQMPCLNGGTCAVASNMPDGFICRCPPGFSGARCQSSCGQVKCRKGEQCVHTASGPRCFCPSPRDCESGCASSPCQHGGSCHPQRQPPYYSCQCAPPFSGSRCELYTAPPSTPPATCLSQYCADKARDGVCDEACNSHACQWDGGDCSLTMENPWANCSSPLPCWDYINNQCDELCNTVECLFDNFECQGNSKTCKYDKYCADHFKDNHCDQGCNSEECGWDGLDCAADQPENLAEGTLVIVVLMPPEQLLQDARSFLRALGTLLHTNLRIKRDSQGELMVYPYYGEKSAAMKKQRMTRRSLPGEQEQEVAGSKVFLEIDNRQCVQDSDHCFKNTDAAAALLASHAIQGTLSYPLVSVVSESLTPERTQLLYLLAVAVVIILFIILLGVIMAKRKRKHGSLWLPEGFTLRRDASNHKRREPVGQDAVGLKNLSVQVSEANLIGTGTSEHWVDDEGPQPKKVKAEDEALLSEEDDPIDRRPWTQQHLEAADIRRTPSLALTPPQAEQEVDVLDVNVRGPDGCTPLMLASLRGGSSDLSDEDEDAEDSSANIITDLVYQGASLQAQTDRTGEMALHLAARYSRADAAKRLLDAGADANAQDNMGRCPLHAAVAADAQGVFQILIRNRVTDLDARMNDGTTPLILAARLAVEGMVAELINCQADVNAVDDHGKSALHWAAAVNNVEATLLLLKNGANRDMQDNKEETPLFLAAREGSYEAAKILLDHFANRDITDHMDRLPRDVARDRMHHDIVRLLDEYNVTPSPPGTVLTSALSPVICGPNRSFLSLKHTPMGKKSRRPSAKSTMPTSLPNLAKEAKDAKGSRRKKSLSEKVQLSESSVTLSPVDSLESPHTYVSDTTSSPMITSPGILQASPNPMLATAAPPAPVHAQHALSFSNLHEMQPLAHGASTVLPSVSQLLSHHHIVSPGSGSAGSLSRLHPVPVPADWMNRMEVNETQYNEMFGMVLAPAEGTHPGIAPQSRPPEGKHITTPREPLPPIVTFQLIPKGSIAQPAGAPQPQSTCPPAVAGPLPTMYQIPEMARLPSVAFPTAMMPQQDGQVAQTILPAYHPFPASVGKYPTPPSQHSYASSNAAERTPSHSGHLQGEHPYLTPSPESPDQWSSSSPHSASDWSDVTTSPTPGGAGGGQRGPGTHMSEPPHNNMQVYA
# Chain of Neurogenic locus notch homolog protein 3 (Homo sapiens) (Q9UM47 whole entry, looked up): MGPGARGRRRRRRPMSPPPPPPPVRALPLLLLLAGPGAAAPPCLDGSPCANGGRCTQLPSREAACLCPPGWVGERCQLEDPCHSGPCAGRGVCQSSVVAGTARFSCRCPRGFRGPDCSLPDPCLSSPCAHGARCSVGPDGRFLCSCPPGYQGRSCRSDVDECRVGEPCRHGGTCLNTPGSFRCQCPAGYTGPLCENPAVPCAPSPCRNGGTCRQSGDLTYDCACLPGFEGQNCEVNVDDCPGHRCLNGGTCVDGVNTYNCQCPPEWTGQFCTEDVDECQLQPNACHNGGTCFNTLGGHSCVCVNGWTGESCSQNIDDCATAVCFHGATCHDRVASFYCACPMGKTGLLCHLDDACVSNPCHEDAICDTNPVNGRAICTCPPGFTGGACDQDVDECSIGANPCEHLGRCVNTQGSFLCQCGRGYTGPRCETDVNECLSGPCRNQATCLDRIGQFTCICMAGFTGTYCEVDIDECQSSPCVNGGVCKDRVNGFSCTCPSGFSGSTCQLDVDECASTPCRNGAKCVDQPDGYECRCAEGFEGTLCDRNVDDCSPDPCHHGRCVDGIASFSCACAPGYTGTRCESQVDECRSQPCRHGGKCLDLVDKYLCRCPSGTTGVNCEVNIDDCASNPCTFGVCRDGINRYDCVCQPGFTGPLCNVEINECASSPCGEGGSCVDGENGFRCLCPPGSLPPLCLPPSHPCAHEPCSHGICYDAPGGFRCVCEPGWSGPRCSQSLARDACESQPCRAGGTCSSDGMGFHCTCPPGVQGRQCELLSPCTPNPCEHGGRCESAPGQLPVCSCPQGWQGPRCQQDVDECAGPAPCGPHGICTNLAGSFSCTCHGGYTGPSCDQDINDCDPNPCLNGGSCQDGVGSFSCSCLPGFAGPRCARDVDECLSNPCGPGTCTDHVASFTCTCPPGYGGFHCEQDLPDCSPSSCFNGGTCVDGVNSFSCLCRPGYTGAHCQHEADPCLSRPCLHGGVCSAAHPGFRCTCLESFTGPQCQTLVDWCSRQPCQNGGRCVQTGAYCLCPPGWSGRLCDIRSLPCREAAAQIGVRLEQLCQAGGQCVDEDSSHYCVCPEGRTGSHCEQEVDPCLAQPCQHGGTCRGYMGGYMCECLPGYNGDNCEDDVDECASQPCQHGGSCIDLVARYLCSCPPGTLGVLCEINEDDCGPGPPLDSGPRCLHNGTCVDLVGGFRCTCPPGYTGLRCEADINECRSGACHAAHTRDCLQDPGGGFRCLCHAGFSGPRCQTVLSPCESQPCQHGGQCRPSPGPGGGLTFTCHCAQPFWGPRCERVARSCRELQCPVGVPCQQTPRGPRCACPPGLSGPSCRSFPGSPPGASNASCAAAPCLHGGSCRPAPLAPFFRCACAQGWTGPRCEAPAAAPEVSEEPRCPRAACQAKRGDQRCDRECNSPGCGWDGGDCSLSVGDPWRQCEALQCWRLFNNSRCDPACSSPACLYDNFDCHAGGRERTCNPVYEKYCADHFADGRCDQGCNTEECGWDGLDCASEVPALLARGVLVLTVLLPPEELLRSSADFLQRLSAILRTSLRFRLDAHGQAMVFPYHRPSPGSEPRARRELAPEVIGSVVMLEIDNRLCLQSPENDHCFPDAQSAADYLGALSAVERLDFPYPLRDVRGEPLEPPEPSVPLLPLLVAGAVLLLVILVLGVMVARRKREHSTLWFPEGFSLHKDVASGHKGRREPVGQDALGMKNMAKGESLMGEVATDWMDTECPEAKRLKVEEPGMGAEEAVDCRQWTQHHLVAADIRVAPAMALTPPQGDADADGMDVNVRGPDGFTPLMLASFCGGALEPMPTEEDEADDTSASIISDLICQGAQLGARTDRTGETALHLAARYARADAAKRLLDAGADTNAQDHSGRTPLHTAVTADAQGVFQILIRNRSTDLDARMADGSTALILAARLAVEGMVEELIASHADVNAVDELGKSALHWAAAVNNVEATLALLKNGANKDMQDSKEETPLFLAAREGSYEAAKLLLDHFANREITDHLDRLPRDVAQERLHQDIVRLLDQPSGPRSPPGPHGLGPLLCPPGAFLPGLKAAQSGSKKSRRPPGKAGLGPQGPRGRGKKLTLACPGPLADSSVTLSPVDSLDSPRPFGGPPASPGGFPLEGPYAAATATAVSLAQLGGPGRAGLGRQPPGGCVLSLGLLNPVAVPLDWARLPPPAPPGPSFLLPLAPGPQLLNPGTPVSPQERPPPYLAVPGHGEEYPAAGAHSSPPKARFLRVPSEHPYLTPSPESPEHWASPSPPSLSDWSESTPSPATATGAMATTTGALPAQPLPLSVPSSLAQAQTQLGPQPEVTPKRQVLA
smiles,measurement,setting,value
CC(C)=CCCC(C)=CC(O)C1C=CC2C(=O)N(c3ccccc3)C(=O)C2N1Nc1ccccc1 (stereo not given),composite z-score,[1],0.475
same,composite z-score,[2],0.135
same,composite z-score,[3],0.155
same,composite z-score,[4],1.16
same,composite z-score,[5],1.64
same,composite z-score,[6],1.17
same,composite z-score,[7],1.06
same,z-score,[8],-2.84 (inactive)
same,composite z-score,[9],1.6
same,composite z-score,[10],0.0497
same,composite z-score,[11],0.967
same,z-score,[12],0.316 (inactive)
same,z-score,[13],0.171 (inactive)
same,z-score,[14],1.02 (inactive)
same,composite z-score,[15],2.89
same,z-score,[16],-1.99 (inactive)
same,composite z-score,[17],0.201
same,composite z-score,[18],-0.196
same,composite z-score,[19],1.04
same,composite z-score,[20],0.438
CCOC(=O)C[C@H]1[C@H](OC(=O)c2ccc(-c3ccccc3)cc2)[C@@H](NC(=O)c2ccc3ccccc3c2)c2cc(OCCCO)ccc2N1C(=O)Cc1ccc(OC)cc1,composite z-score,[1],-0.325
same,composite z-score,[2],0.228
same,composite z-score,[3],0.0325
same,composite z-score,[4],0.0493
same,composite z-score,[5],0.425
same,composite z-score,[6],0.15
same,composite z-score,[7],-0.733
same,z-score,[8],1.21 (inactive)
same,composite z-score,[9],0.628
same,composite z-score,[10],-0.134
same,composite z-score,[11],0.265
same,z-score,[12],-1.32 (inactive)
same,z-score,[13],0.636 (inactive)
same,z-score,[14],-0.115 (inactive)
same,composite z-score,[15],0.948
same,z-score,[16],0.0672 (inactive)
same,composite z-score,[17],-0.124
same,composite z-score,[18],-0.205
same,composite z-score,[19],-0.209
same,composite z-score,[20],-0.128
CC(C)N1C(=O)[C@@]2(c3ccc([N+](=O)[O-])cc3)CC(=O)N(CC34CC5CC(CC(C5)C3)C4)[C@@H]2c2ccc(CO)cc21,composite z-score,[1],-0.448
same,composite z-score,[2],-1.26
same,composite z-score,[3],-0.188
same,composite z-score,[4],-0.373
same,composite z-score,[5],-1.16
same,composite z-score,[6],-0.34
same,composite z-score,[7],-0.867
same,z-score,[8],0.63 (inactive)
same,composite z-score,[9],-0.39
same,composite z-score,[10],-0.164
same,composite z-score,[11],0.788
same,z-score,[12],0.759 (inactive)
same,z-score,[13],0.652 (inactive)
same,z-score,[14],-0.975 (inactive)
same,composite z-score,[15],-0.0313
same,z-score,[16],-0.0342 (inactive)
same,composite z-score,[17],-0.253
same,composite z-score,[18],-0.337
same,composite z-score,[19],0.272
same,composite z-score,[20],-0.162
CN1C(=O)C2C(C1=O)C1C=C(CCCO)C2C(c2cccs2)N1C (stereo not given),composite z-score,[1],-0.855
same,composite z-score,[2],1.65
same,composite z-score,[3],-0.2
same,composite z-score,[4],0.524
same,composite z-score,[5],-0.508
same,composite z-score,[6],0.822
same,composite z-score,[7],1.19
same,z-score,[8],0.22 (inactive)
same,composite z-score,[9],-0.225
same,composite z-score,[10],-0.579
same,composite z-score,[11],-0.214
same,z-score,[12],-0.68 (inactive)
same,z-score,[13],-0.149 (inactive)
same,z-score,[14],-0.113 (inactive)
same,composite z-score,[15],2.69
same,z-score,[16],0.729 (inactive)
same,composite z-score,[17],-0.384
same,composite z-score,[18],-0.4
same,composite z-score,[19],-0.553
same,composite z-score,[20],-0.385
C=C[C@H](COC(C)=O)N(Cc1ccc(OC(C)=O)c(OC)c1)S(=O)(=O)c1ccc(Br)cc1,composite z-score,[1],-0.0411
same,composite z-score,[2],1.46
same,composite z-score,[3],0.125
same,composite z-score,[4],0.311
same,composite z-score,[5],0.86
same,composite z-score,[6],0.785
same,composite z-score,[7],1.14
same,z-score,[8],-3.46 (inactive)
same,composite z-score,[9],0.413
same,composite z-score,[10],-0.0024
same,composite z-score,[11],0.484
same,z-score,[12],-2.5 (inactive)
same,z-score,[13],-1.08 (inactive)
same,z-score,[14],0.105 (inactive)
same,composite z-score,[15],1.81
same,z-score,[16],1.24 (inactive)
same,composite z-score,[17],0.15
same,composite z-score,[18],0.337
same,composite z-score,[19],0.176
same,composite z-score,[20],0.312
[N-]=[N+]=Nc1ccccc1[C@@H]1OC(c2ccc(OCCCO)cc2)=N[C@]1(CCS(=O)(=O)c1ccccc1)C(=O)N1CCOCC1,composite z-score,[1],0.712
same,composite z-score,[2],0.274
same,composite z-score,[3],0.269
same,composite z-score,[4],1.09
same,composite z-score,[5],1.62
same,composite z-score,[6],1.95
same,composite z-score,[7],1.24
same,z-score,[8],-0.246 (inactive)
same,composite z-score,[9],1.89
same,composite z-score,[10],-0.123
same,composite z-score,[11],1.55
same,z-score,[12],1.32 (inactive)
same,z-score,[13],1.91 (inactive)
same,z-score,[14],1.72 (inactive)
same,composite z-score,[15],3.59
same,z-score,[16],0.376 (inactive)
same,composite z-score,[17],0.515
same,composite z-score,[18],0.417
same,composite z-score,[19],1.06
same,composite z-score,[20],0.65
CC(C)(C)N1CC=CC23O[C@@H]4/C=C\CCCOC(=O)C4[C@H]2C(=O)N(CCO)[C@@H]3C1=O (stereo not given in full),composite z-score,[1],0.29
same,composite z-score,[2],-1.05
same,composite z-score,[3],-0.045
same,composite z-score,[4],0.588
same,composite z-score,[5],-0.931
same,composite z-score,[6],0.208
same,composite z-score,[7],0.938
same,z-score,[8],0.911 (inactive)
same,composite z-score,[9],-0.681
same,composite z-score,[10],-0.236
same,composite z-score,[11],-0.344
same,z-score,[12],0.478 (inactive)
same,z-score,[13],0.224 (inactive)
same,z-score,[14],-0.1 (inactive)
same,composite z-score,[15],1.94
same,z-score,[16],1.54 (inactive)
same,composite z-score,[17],-0.241
same,composite z-score,[18],-0.551
same,composite z-score,[19],-0.871
same,composite z-score,[20],-0.272
COCCOC(=O)N1C(=O)[C@@]2(c3cc(C#CCNC(N)=O)ccc31)[C@H](C(=O)N1CCN(c3ncccn3)CC1)[C@H]1C(=O)O[C@H](c3ccccc3)[C@H](c3ccccc3)N1[C@@H]2c1ccccc1OCCO,composite z-score,[1],0.397
same,composite z-score,[2],0.242
same,composite z-score,[3],0.0811
same,composite z-score,[4],0.947
same,composite z-score,[5],1.12
same,composite z-score,[6],0.727
same,composite z-score,[7],1.09
same,z-score,[8],-0.311 (inactive)
same,composite z-score,[9],1.28
same,composite z-score,[10],-0.204
same,composite z-score,[11],1.47
same,z-score,[12],2.12 (inactive)
same,z-score,[13],1.71 (inactive)
same,z-score,[14],4.95 (inactive)
same,composite z-score,[15],1.79
same,z-score,[16],1.72 (inactive)
same,composite z-score,[17],0.181
same,composite z-score,[18],0.808
same,composite z-score,[19],1.12
same,composite z-score,[20],-0.0286
CC(C)NC(=O)[C@@]1(Cc2ccccc2I)c2ccccc2C(=O)N(Cc2ccccc2)[C@H]1c1ccc(CO)cc1,composite z-score,[1],0.0478
same,composite z-score,[2],0.613
same,composite z-score,[3],-0.017
same,composite z-score,[4],0.554
same,composite z-score,[5],0.787
same,composite z-score,[6],1.38
same,composite z-score,[7],0.986
same,z-score,[8],-2.91 (inactive)
same,composite z-score,[9],0.612
same,composite z-score,[10],0.0401
same,composite z-score,[11],1.53
same,z-score,[12],-0.805 (inactive)
same,z-score,[13],-1.5 (inactive)
same,z-score,[14],-0.291 (inactive)
same,composite z-score,[15],2.91
same,z-score,[16],-0.408 (inactive)
same,composite z-score,[17],-0.0354
same,composite z-score,[18],1.04
same,composite z-score,[19],1.09
same,composite z-score,[20],-0.0605
CC(=O)NCCCC[C@@H]1NC(=O)[C@H]2C[C@@H](C(=O)NCCCCCC[N+](C)(C)C)[C@@H](c3cccc(OCCO)c3)N2C1=O,composite z-score,[1],-0.374
same,composite z-score,[2],0.645
same,composite z-score,[3],-0.0894
same,composite z-score,[4],0.245
same,composite z-score,[5],0.117
same,composite z-score,[6],1.5
same,composite z-score,[7],1.42
same,z-score,[8],5.18 (inactive)
same,composite z-score,[9],-0.0568
same,composite z-score,[10],-0.201
same,composite z-score,[11],1.53
same,z-score,[12],-0.752 (inactive)
same,z-score,[13],0.0936 (inactive)
same,z-score,[14],-0.425 (inactive)
same,composite z-score,[15],2.98
same,z-score,[16],1.23 (inactive)
same,composite z-score,[17],-0.16
same,composite z-score,[18],1.19
same,composite z-score,[19],0.97
same,composite z-score,[20],-0.0967
